The assay has as its target Metabotropic glutamate receptor 8 (Rattus norvegicus) (UniProt P70579). Briefly: mGlu8 glutamate curve leftward shift by modulators, SAR follow-up, mechanism study for mGlu8/mGlu7 PAM project, cell-based, rat receptor, Ga15, calcium, 10 µM (AID 743427). The following applies: rat mGlu8/Ga15, Fluo-4 calcium, glutamate CRC; glutamate CRC left shift; at 10 µM; stronger effect = higher value.

`COC(=O)c1ccc(-n2c(C)cc(C(=O)CSc3ccc(NC(C)=O)cc3)c2C)cc1`: the fold shift was 4.77.

The values above are taken from PubChem BioAssay AID743427 (Vanderbilt Specialized Chemistry Center, 2014).
